Laboratory results published in PubChem BioAssay.

Each compound was assayed against Torsin-1A-interacting protein 1 (Homo sapiens) (UniProt Q5JTV8) (assay: LAP1 binders from COS7 cell lysate, primary screen, small-molecule microarray, 635/667 nm fluorescence (AID 1116)). Conditions: COS7-hLAP1 lysate binding, 635 nm fluorescence, higher = more signal.
Chain of Torsin-1A-interacting protein 1 (Homo sapiens) (Q5JTV8 whole entry, looked up): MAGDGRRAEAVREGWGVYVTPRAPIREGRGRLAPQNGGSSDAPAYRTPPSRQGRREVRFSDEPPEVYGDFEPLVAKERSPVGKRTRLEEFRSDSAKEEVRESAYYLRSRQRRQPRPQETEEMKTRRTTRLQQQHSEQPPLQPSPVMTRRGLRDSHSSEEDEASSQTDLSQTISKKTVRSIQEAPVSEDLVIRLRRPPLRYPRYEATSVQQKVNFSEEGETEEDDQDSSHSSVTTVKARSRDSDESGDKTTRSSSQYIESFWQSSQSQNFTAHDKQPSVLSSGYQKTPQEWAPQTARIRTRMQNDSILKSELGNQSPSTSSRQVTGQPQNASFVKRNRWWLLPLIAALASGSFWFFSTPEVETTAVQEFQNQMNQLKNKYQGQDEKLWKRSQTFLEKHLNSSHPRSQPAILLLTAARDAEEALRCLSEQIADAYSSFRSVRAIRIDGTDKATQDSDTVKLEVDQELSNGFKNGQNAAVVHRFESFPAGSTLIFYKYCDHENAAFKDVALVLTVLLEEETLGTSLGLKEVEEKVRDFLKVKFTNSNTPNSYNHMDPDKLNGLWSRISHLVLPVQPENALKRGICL
With `N#Cc1ccc(NN2C(C(O)c3ccc([N+](=O)[O-])cc3)C=CC3C(=O)N(c4ccccc4)C(=O)C32)cc1` (centres undefined) the composite z-score was 0.818. `COCC(=C=CC[C@H](O)c1ccc(OCCO)cc1)C[C@H](O)c1cc(Cl)cc(Cl)c1O` gave a composite z-score of 0.163. `CCOC(=O)C1=CC[C@@H](c2ccccc2)N(S(=O)(=O)c2ccc(C)cc2)[C@H]1C(=O)OCC` showed a composite z-score of 0.962. `CCCCCN1CC=CC23O[C@@H]4C=CCOC(=O)[C@@H]4[C@H]2C(=O)N(CCCO)[C@@H]3C1=O` (some centres undefined) gave a composite z-score of 2.65. Compound `C[C@]1(C(=O)NCc2ccccc2)c2ccccc2C(=O)N(Cc2cc(F)cc(C(F)(F)F)c2)[C@H]1c1ccc(CO)cc1` has a composite z-score of -0.168. Work on `COc1ccc(C(O)C2C=CC3C(=O)NC(=O)C3N2Nc2ccccn2)cc1OCc1ccccc1` (centres undefined) yielded a composite z-score of 0.474. For `C=C(CCCC)C(=O)CC[C@H](OC(=O)c1cccnc1)c1cccc(OCCO)c1`, the composite z-score was 0.479. In the case of `O=C1OCCC/C=C\[C@H]2OC34C=CCN(Cn5nnc6ccccc65)C(=O)[C@H]3N(CCCCCO)C(=O)[C@@H]4C12` (some centres undefined), the composite z-score was -0.118. `CC(C)CNC(=O)[C@@H]1c2ccccc2C(=O)N(Cc2cc(C(F)(F)F)cc(C(F)(F)F)c2)[C@H]1c1ccc(CO)cc1` was tested, and the composite z-score was -0.0708. `CC(C)(C)N1CC=CC23O[C@@H]4C=CCOC(=O)[C@@H]4[C@H]2C(=O)N(CCCCCO)[C@@H]3C1=O` (some centres undefined) gave a composite z-score of 2.1. Compound `CCOC(=O)C[C@H]1[C@H](OC(=O)c2ccc(-c3ccccc3)cc2)[C@@H](NC(=O)Cc2ccc(OC)cc2)c2cc(OCCCO)ccc2N1C(=O)c1ccc2ccccc2n1` has a composite z-score of -0.0103. With `COCCOC(=O)N1C(=O)[C@@]2(c3cc(C#CCNC(N)=O)ccc31)[C@H](c1ccc(O)cc1)N1[C@H](c3ccccc3)[C@H](c3ccccc3)OC(=O)[C@H]1[C@@H]2C(=O)Nc1nc2ccccc2s1` the composite z-score was 0.0164. `COc1ccc(C#Cc2ccc3c(c2)[C@]2(C(=O)N3)[C@H](C(=O)NC[C@H](O)c3ccccc3)[C@H]3C(=O)O[C@H](c4ccccc4)[C@H](c4ccccc4)N3[C@@H]2c2ccc(OCCO)cc2)cc1` gave a composite z-score of 0.952. In the case of `O=C1OCCC=C[C@H]2OC34C=CCN(Cc5ccccc5)C(=O)[C@H]3N(CCCO)C(=O)[C@@H]4C12` (some centres undefined), the composite z-score was 0.0647. `COC(=O)[C@@]1(Cc2ccccc2)N=C(c2ccc(OCCCO)cc2)O[C@H]1c1ccccc1N=[N+]=[N-]` showed a composite z-score of 2.83. `COc1ccc(NN2C(C(O)c3ccc(OC)c(OCc4ccccc4)c3)C=CC3C(=O)N(C4CCCCC4)C(=O)C32)cc1` (centres undefined) gave a composite z-score of 0.637. Work on `C=CCC(OC(C)=O)[C@@H]1[C@@H](N(Cc2cccc3ccccc23)C(=O)c2cccc3ccccc23)c2cc(OCCCO)ccc2N1C(=O)c1ccc2ccccc2n1` (some centres undefined) yielded a composite z-score of -0.117. In the case of `CC(C)CNC(=O)[C@@]1(c2ccc([N+](=O)[O-])cc2)CC(=O)N(CC23CC4CC(CC(C4)C2)C3)[C@@H]1c1ccc(CO)cc1I`, the composite z-score was 0.798. Work on `Cc1ccc(S[C@]2(C(=O)NCC(C)C)CC(=O)N(Cc3ccccc3Cl)[C@@H]2c2ccc(CO)cc2)cc1` yielded a composite z-score of -1.08. With `[N-]=[N+]=NCc1ccccc1C[C@]1(C(=O)O)N=C(c2ccc(OCCCO)cc2)O[C@H]1c1ccccc1` the composite z-score was 3.14. Work on `Cc1ccccc1C(O)C1C=CC2C(=O)N(C)C(=O)C2N1Nc1ccccc1` (centres undefined) yielded a composite z-score of 1.91. `O=C1O[C@H](c2ccccc2)[C@H](c2ccccc2)N2[C@H]1[C@@H](C(=O)N1CCN(c3ncccn3)CC1)[C@]1(C(=O)Nc3ccccc31)[C@H]2c1ccc(OCCO)cc1` gave a composite z-score of 0.75. In the case of `CCCCCN1CC=CC23O[C@@H]4/C=C\CCC(C)OC(=O)C4[C@H]2C(=O)N(CCCCCO)[C@@H]3C1=O` (some centres undefined), the composite z-score was -0.912. For `CC(C)Cc1ccc(CN2CC[C@@H](NS(=O)(=O)c3ccccc3)C2)cc1`, the composite z-score was -0.633. In the case of `C=CCC(OC(C)=O)[C@@H]1[C@@H](N(Cc2cccc3ccccc23)C(=O)c2ccc(C)cc2)c2cc(OCCCO)ccc2N1C(=O)Cc1ccc(OC)cc1` (some centres undefined), the composite z-score was 0.0873. Compound `CN1C(=O)C2C=CC(C(O)c3ccccn3)N(Nc3ccccc3)C2C1=O` (centres undefined) has a composite z-score of 0.353. Work on `COc1cccc(C(=O)O[C@H]2CC[C@]3(C)C4=C(CCC3C2(C)C)[C@]2(C)CC[C@H]([C@H](C)CCCC(C)C)[C@@]2(C)CC4)c1` (some centres undefined) yielded a composite z-score of 0.105. `COc1ccc(C(=O)Nc2cccc(CN3C(=O)[C@@]4(O[C@@H](CCn5cc(CCO)nn5)[C@H]([Si](C)(C)c5ccc(OC)cc5)[C@H]4C)c4ccccc43)c2)cc1` was tested, and the composite z-score was 0.602. `O=C1N(CCS(=O)(=O)c2ccccc2)Cc2ccccc2C[C@]12N=C(c1ccc(OCCCO)cc1)O[C@@H]2c1ccccc1` gave a composite z-score of 1.88.
